SDO1 yeast rescue = restores growth of sdo1-depleted yeast. S. cerevisiae sdo1-depleted JHY4D growth rescue, OD600 30 h; hits give high values; pdr5 snq2 efflux-pump mutant strain. z-score at 10 µM. 140,000 compounds, 0.21% hits;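 active means z-score above 3 at both the 24 hr and the 30 hr optical density reads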;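 further: z-score against mean and SD of all compound wells on the same plate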
IL1B NFkB pot = enhances IL-1B driven NFkB nuclear translocation. HUVEC IL-1B NFkB p65 nuclear translocation imaging. activation, % at 2 µM. 94,000 compounds, 0.3% hits;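 active means activation above 40%, about the mean plus 3 SD, also judged a hit on visual image review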;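 further: percent activation is computed from the nuclear over cytoplasmic p65 intensity ratio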
MRP1 act = activators of MRP-1. H69AR cells + doxorubicin, viability rescue, CellTiter-Glo. 140,000 compounds, 0.61% hits. viability increase, % at 10 µM;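 active means viability gain under doxorubicin at or above a set limit, the compound median plus 3 SD, cut at about 4.7% in these data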;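 further: MRP-1 overexpressing cells given doxorubicin 25 µM after compound pretreatment; 18-22 h compound pretreatment then 72 h with doxorubicin before readout; 0% = doxorubicin-only wells and 100% = vehicle-treated cells without doxorubicin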
NFkB transloc inh = blocks IL-1B driven NFkB nuclear translocation in HUVEC cells; HUVEC IL-1B NFkB p65 nuclear translocation imaging; inhibition, % at 2 µM; 94,000 compounds, 0.43% hits; AID 796;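 active means inhibition above about 30% together with a positive call from visual inspection of the well image, limit read from the data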;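 further: nuclear over cytoplasmic p65 intensity ratio measured by imaging; 0% = IL-1B stimulated DMSO wells and 100% = unstimulated DMSO wells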
IL1B cytotox = toxic to HUVEC cells under IL-1B stimulation | HUVEC cell count loss, Hoechst imaging, IL-1B stimulated | 94,000 compounds, 0.41% hits | AID 845 | cell count reduction, % at 2 µM;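 active means cell count reduction more than 3 SD above the screen-wide mean, cut at about 70% in these data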;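 further: normalized per plate to untreated control cells as the no-loss baseline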
MRP resist rev = reverses drug resistance mediated by MRP | H69AR cells + 2 uM doxorubicin, CellTiter-Glo, 72 h | differential viability (reversal), % at 10 µM | 85,000 compounds, 0.04% hits;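 active means viability drop by adding the cancer drug above about 55%, with treated viability meeting a 40% cutoff, limit read from the data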;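 further: viability without doxorubicin minus viability with 2 µM doxorubicin for each compound; larger differential means the compound sensitizes cells more to doxorubicin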
Active calls of the source: *; . = no result shown. Only some compounds are listed: those with a hit (about 1.4% of all), similar ones and a draw of the others.

SMILES	SDO1 yeast rescue	IL1B NFkB pot	MRP1 act	NFkB transloc inh	IL1B cytotox	MRP resist rev
COC(=O)[C@H](C)NC(=O)NC1CCN(Cc2ccccc2)CC1	-0.19	0.9	-0.2	-0.9	82.9*	3.8
Cc1[nH]c2ccccc2c1C(=O)C(=O)NCCC1=CCCCC1	-0.28	.	12.0*	.	.	.
O=C(c1ccco1)N1CCN(c2ncnc3c2nnn3Cc2ccccc2Cl)CC1	-0.74	-3.6	0.8	3.6	19.6	10.0
CCOc1ccc2nc(SCC#N)c(C#N)cc2c1	-1.67	13.4	5.0*	-13.4	-3.2	-8.8
COc1ccc(C(=O)Nc2nc3ccccc3[nH]2)cc1OC	1.51	23.1	-3.3	-23.1	-24.3	64.1*
CCn1c(C)c(C2=CCN(S(=O)(=O)c3ccccc3)CC2)c2ccccc21	-0.42	.	1.4	.	.	.
COC(=O)CN(c1cccc(F)c1)S(C)(=O)=O	2.44	71.2*	-0.6	-71.2	-0.3	.
CCn1c(SCC(=O)c2ccccc2)nnc1-c1cnccn1	0.6	-2.1	-1.1	2.1	-0.3	.
COc1ccc(CC(=O)Nc2ccc(-c3nnc(-c4ccccc4)o3)cc2)cc1OC	-0.27	-90.8	-0.2	90.8*	-14.2	-17.5
O=C(N/N=C\c1ccc(-c2ccc([N+](=O)[O-])cc2)o1)C1COc2ccccc2O1 (stereo not given)	-1.32	.	-0.7	.	.	.
C/C(=N\O)c1ccc(N2C(=O)C3CC=C(Cl)CC3C2=O)cc1 (stereo not given)	-1.22	-4.8	-2.0	4.8	92.1*	.
O=C(NCCc1csc(-c2cccnc2)n1)c1ccccc1	-0.59	10.9	0.2	-10.9	-11.6	21.4
CCc1ccc(S(=O)(=O)NCc2csc(-c3ccccc3)n2)s1	-0.77	13.3	-2.4	-13.3	-26.8	-8.1
CCCCNC(=O)C(c1ccc(-c2ccccc2)cc1)N(CCN1CCOCC1)C(=O)CCCCCN1C(=O)NC(c2ccc([N+](=O)[O-])cc2)C(C(=O)OCc2ccccc2)=C1C (stereo not given)	-0.23	.	-1.3	.	.	.
COc1ccc(C2=NN(C(=O)c3cccs3)C(c3ccc(OC)cc3)C2)cc1 (stereo not given)	-0.48	.	7.5*	.	.	.
Cc1nnc(SCc2cc(=O)[nH]c(Nc3nc(C)c4ccccc4n3)n2)s1	.	-1.2	.	1.2	1.3	-13.5
CCCc1nc(-c2cc3ccc(C)cc3[nH]c2=O)no1	-0.97	-7.9	-2.9	7.9	84.3*	0.5
COc1ccc(OC)c(C2C(C(=O)Nc3cccnc3)=C(C)NC3=C2C(=O)CCC3)c1 (stereo not given)	1.08	42.1*	-1.8	-42.1	-21.1	1.4
COc1ccc(CNc2nc(NCc3ccc(OC)cc3)n(C(=O)c3ccccc3[N+](=O)[O-])n2)cc1	-0.52	-2.9	5.4*	2.9	7.6	.
CC(=O)c1cccc(NC(=O)NCc2cccs2)c1	0.4	46.1*	-0.5	-46.1	-24.2	-6.9
Cc1ccccc1OCCOc1ccccc1C=C(C#N)C#N	-1.51	.	-3.0	.	.	.
O=C(c1ccc(F)cc1)N1CCCCC(Sc2nnc3ccccn23)C1=O (stereo not given)	0.8	-30.1	-3.8	30.1*	-12.3	-1.0
O=C1CCC(=O)N1CCc1c[nH]c2ccccc12	0.58	-1.0	0.7	1.0	-12.1	15.4
COc1cccc(NC(=O)COc2nc3ccccc3nc2C)c1	1.67	.	-0.1	.	.	.
O=C(NCCCN1CCN(c2cccc(Cl)c2)CC1)c1cccc(N2CCCC2=O)c1	0.87	45.8*	-3.5	-45.8	-18.6	6.1
SMILES	SDO1 yeast rescue	IL1B NFkB pot	MRP1 act	NFkB transloc inh	IL1B cytotox	MRP resist rev
COc1ccc(C2CC(=O)C=C(NNS(=O)(=O)c3ccc(C)cc3)C2)cc1 (stereo not given)	1.15	.	3.0	.	.	.
COc1ccc(-c2cn3cccnc3n2)cc1F	-0.03	.	-0.4	.	.	.
Cc1ccsc1C(=O)NNC(=O)Nc1ccc(Cl)c(Cl)c1	-1.97	-0.3	-0.1	0.3	-10.8	.
Cc1ccc(S(=O)(=O)N(C#N)c2nc(C)cc(C)n2)cc1	0.71	1.8	0.8	-1.8	9.2	-8.0
S=C(c1ccc(-c2ccccc2Cl)o1)N1CCCCC1	-0.91	.	5.3*	.	.	.
Cc1ccc(S(=O)(=O)N(C)c2cc(S(=O)(=O)Nc3ccncc3)c(C)cc2C)cc1	0.74	.	-1.4	.	.	.
CCOC(=O)N1CCC(NC(=O)C2CCN(C(=O)N3CC(C)Oc4ccc(C)cc43)CC2)CC1 (stereo not given)	0.59	-50.5	-2.5	50.5*	20.0	-3.1
CCC(C)NS(=O)(=O)c1ccc(S(=O)(=O)N(CC(=O)Nc2ccccc2)CC2CCCO2)cc1 (stereo not given)	0.03	5.8	-4.4	-5.8	-0.7	-8.9
O=C(CC(c1ccccc1)c1ccco1)Nc1nccs1 (stereo not given)	-0.32	.	-1.0	.	.	.
CC(=O)c1cccc(NC(=O)NCc2ccccn2)c1	0.82	-2.2	0.3	2.2	-40.5	8.4
CC(C)c1ccccc1NC(=S)NC1CCN(Cc2ccccc2)CC1	0.26	.	-5.6	.	.	.
COc1cc(C2Nc3cccc4cccc(c34)N2)cc(OC)c1O	0.1	15.3	6.5*	-15.3	-15.4	-21.6
C=CCNC(=O)NC(=O)COC(=O)/C(C#N)=C/c1cc(C)n(CCC(C)C)c1C	-0.23	9.3	0.3	-9.3	17.3	2.2
COc1cc(S(=O)(=O)Nc2cccc(C)c2)ccc1NC(=O)c1ccncc1	0.86	.	5.2*	.	.	.
C#CCOCCOCCOCCNc1nc(N2CCN(C(=O)[C@H](Cc3ccc(O)cc3)n3cc(CCO)nn3)CC2)nc(N2CCN(C(=O)[C@H](Cc3ccc(O)cc3)n3cc(CCO)nn3)CC2)n1	-0.05	.	-1.8	.	.	.
CCn1c(SCc2ccc(C)cc2)nnc1-c1cnccn1	-0.91	63.3*	-1.7	-63.3	-1.2	18.3
COc1ccccc1NS(=O)(=O)c1ccc(N/N=C/c2c(C)nn(-c3ccccc3)c2N2CCCC2)c([N+](=O)[O-])c1	1.75	.	-2.8	.	.	.
O=C(NCc1ccccn1)NC12CC3CC(CC(C3)C1)C2	1.2	-95.2	-0.3	95.2*	89.3*	6.2
Cn1cnc2c(N3CCCCC3)nccc21	1.72	3.5	-0.4	-3.5	92.9*	1.8
CSc1ccc(-c2nnn(Cc3ccc(Br)cc3)n2)cc1	-0.84	58.4*	4.3	-58.4	13.0	-0.1
Fc1ccccc1CSc1nnc(-c2ccccc2)o1	-0.43	13.5	-2.9	-13.5	91.6*	11.8
CCCCCCCOc1ccc(-c2ccc(C#N)cn2)cc1	-0.12	.	5.1*	.	.	.
O=C(CN(c1ccc(Cl)c(C(F)(F)F)c1)S(=O)(=O)c1ccccc1)N/N=C/c1cccc2c1OCCO2	-0.78	5.1	-5.4	-5.1	-46.8	.
O=C1CCCCN1CCc1c[nH]c2ccccc12	0.63	5.0	-2.3	-5.0	86.1*	0.4
c1ccc(-n2nnnc2OCCOc2nnnn2-c2ccccc2)cc1	-0.18	-24.4	0.1	24.4	93.9*	-0.1
COc1ccc(CCNC(=O)c2ccc(-c3ccc([N+](=O)[O-])cc3)o2)cc1OC	-0.41	.	-0.8	.	.	.
O=C(NCc1cn2ccccc2n1)c1ccc(Br)o1	0.32	-31.6	-0.2	31.6*	35.2	-0.1
COCCCNC(=O)Cn1nnc(-c2ccc(NC(=O)c3ccccc3OC)cc2)n1	0.16	17.3	2.6	-17.3	-11.3	23.9
COc1ccc(N2C(S)=C(C#N)C(=O)NC2c2ccco2)cc1 (stereo not given)	1.07	.	16.1*	.	.	.

Bioassay records from PubChem BioAssay.
